High-throughput results from PubChem.
sPLA2-III inh – Inhibits HGIII-sPLA2 liposome hydrolysis, primary screen; 0.56% of 370,000 active; inhibition, % at 12.2 µM; Q9NZ20; QFRET BODIPY PC-A2 liposome hydrolysis, fluorescence;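 active means inhibition above mean plus 3 SD of compounds lying within the high and low control bounds, cut at about 19% in these data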;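 further: 0% = median of test compound wells and 100% = no enzyme DMSO wells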
ADAM17 inh – inhibitors of human ADAM17 | P78536 | recombinant ADAM17, EDANS/DABCYL FRET peptide cleavage | inhibition, % at 6.95 µM | 0.83% of 370,000 active | AID 720648;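 active means inhibition above the mean of compounds lying between control limits plus 3 SD, set per campaign, cut at about 8.5% in these data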;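 further: 0% = DMSO-only wells as the low control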
Target sequence (P78536 215-824 limits assumed): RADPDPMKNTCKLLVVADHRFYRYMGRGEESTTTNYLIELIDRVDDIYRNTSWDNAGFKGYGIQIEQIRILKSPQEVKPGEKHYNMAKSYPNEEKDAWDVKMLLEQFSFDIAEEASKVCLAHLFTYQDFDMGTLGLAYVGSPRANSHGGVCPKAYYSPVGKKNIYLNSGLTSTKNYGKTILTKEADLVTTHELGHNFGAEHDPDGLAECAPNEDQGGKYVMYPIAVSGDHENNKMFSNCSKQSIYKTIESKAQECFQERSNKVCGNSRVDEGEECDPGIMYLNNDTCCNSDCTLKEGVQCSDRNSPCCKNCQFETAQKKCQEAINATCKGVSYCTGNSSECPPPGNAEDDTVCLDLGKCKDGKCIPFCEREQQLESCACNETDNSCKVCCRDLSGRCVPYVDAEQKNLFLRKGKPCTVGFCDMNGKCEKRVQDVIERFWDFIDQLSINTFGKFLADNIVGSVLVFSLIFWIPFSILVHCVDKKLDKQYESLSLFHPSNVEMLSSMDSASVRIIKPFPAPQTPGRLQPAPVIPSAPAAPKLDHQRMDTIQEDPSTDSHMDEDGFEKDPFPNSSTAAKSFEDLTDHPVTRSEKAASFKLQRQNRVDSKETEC
ADAM10 inh – inhibitors of human ADAM10 | O14672 | recombinant ADAM10, EDANS/DABCYL FRET peptide cleavage, 3 h | inhibition, % at 7 µM | 0.62% of 370,000 active | AID 720582;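 active means inhibition above a per-campaign cutoff equal to the mean of compounds falling between control-based bounds plus 3 SD, cut at about 20% in these data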;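 further: 0% = DMSO wells while the 100% control is not disclosed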
PLCg1 inh – inhibitors of human phospholipase C gamma1 | P19174 | purified PLC-gamma1, fluorogenic substrate, fluorescence | inhibition, % at 12.2 µM | 0.84% of 370,000 active; in the data active means inhibition above about 9.5%
PLCb3 inh – inhibitors of human phospholipase C beta3; Purified PLC-beta3, fluorogenic substrate, fluorescence; inhibition, % at 12.2 µM; 0.18% of 370,000 active; AID 720704; in the data active means inhibition above about 11%;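 further: 0% = median of compound wells on plate and 100% = full blocker control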
proKLK7 act – activators of human kallikrein-7 zymogen; P49862; purified proKLK7, EDANS-DABCYL substrate fluorescence; 100% is mature enzyme control, 0% vehicle; activation, % at 7 µM; 0.9% of 370,000 active; AID 652039;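 active means activation above the mean of all tested compounds plus 3 SD, computed per campaign excluding outliers beyond control limits, cut at about 13% in these data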
ADAM10 confirm – human ADAM10 inhibition, confirmation; shares compounds with ADAM10 inh; ADAM10 QFRET peptide cleavage, EDANS fluorescence; inhibition, % at 6.95 µM; 1% of 2,100 active; AID 743208;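 active means inhibition above about 20% chosen separately for each screening run, limit read from the data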;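 further: 0% = DMSO wells and 100% = marimastat wells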
ADAM17 ctr – inhibits human ADAM17 in ADAM10 exosite counter-screen; shares compounds with ADAM10 inh; ADAM17 QFRET peptide cleavage, EDANS fluorescence; inhibition, % at 6.95 µM; 0.5% of 2,100 active; AID 743214;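 active means mean triplicate inhibition above the solvent-only control wells' mean plus 3 SD, cut at about 12% in these data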;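 further: 0% = DMSO wells and 100% = marimastat wells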
An asterisk follows results filed as active; ! = not active in a repeat. A selection: hits, their analogues and other compounds. The true share with any hit is near 3.4%.

For COC(=O)[C@]12C[C@H](CC(=O)N3CCN(C(=O)c4ccco4)CC3)C(=O)N(Cc3cccc4ccccc34)C1=C[C@H](C1CCCC1)O[C@@H]2C the results were sPLA2-III inh -11.2, ADAM17 inh 3.6, ADAM10 inh 20.6*, PLCg1 inh 8.5, PLCb3 inh 4.9, proKLK7 act 0.1, ADAM10 confirm 4.8 and ADAM17 ctr 1.5.
S=C1NC[C@H](Cc2ccccc2)N1CC1CCN(CCCC2CCCCC2)CC1 was read as sPLA2-III inh -7.8, ADAM17 inh 1.8, ADAM10 inh 0.5, PLCg1 inh 3.4, PLCb3 inh 3.3 and proKLK7 act -0.4.
For COc1ccccc1CCn1cnc(-c2ccc(F)cc2)c1C(C)C the results were sPLA2-III inh -4.2, ADAM17 inh 3.6, ADAM10 inh 5.9, PLCg1 inh 0.7, PLCb3 inh 1.0 and proKLK7 act -0.8.
For C[C@@]12C(=O)N(CCc3c[nH]c4ccccc34)CC(=O)N1[C@H]1c3ccccc3OC[C@@H]1[C@@H]2c1ccccc1 the results were sPLA2-III inh -74.3, ADAM17 inh 8.5, ADAM10 inh 22.1*, PLCg1 inh 2.3, PLCb3 inh 2.5, proKLK7 act 0.4, ADAM10 confirm 4.8 and ADAM17 ctr 2.2.
For CCCCOCCCNC(=O)C[C@H]1C[C@@]2(C(=O)OC)C(=C[C@H](C(C)(C)C)O[C@@H]2C)N(Cc2cccc3ccccc23)C1=O the results were sPLA2-III inh -16.1, ADAM17 inh 8.5, ADAM10 inh 21.2*, PLCg1 inh 1.5, PLCb3 inh 5.2, proKLK7 act 1.7, ADAM10 confirm 9.6 and ADAM17 ctr 3.2.
For CC(SCc1ccccc1)C(=O)Nc1ccccc1 (stereo unspecified) the results were sPLA2-III inh -1.3, ADAM17 inh -2.4, ADAM10 inh 7.8, PLCg1 inh 2.2, PLCb3 inh -1.2 and proKLK7 act 0.2.
For CCc1ccc([C@H]2[C@@H]3C(=O)C[C@@H]4C(=O)N(C5CCCCC5)C(=O)[C@@H]4[C@@H]3CN2S(=O)(=O)c2ccc(C)cc2)cc1 the results were sPLA2-III inh -35.1, ADAM17 inh 8.1, ADAM10 inh 20.1*, PLCg1 inh 1.5, PLCb3 inh 6.4, proKLK7 act -0.3, ADAM10 confirm 4.5 and ADAM17 ctr 1.4.
For CC(=O)[C@H]1CC[C@H]2[C@@H]3CCC4=CC(=O)CC[C@]4(C)[C@H]3CC[C@]12C the results were sPLA2-III inh -6.1, ADAM17 inh 7.4, ADAM10 inh 21.0*!, PLCg1 inh 6.7, PLCb3 inh -1.3, proKLK7 act 0.6, ADAM10 confirm 4.0 and ADAM17 ctr 1.5.
COc1ccc(NS(=O)(=O)c2cccc(N3CC(O)=C(c4ccccc4)C3=N)c2)cc1 was read as sPLA2-III inh -8.7, ADAM17 inh -1.0, ADAM10 inh 65.3*, PLCg1 inh -1.8, PLCb3 inh 1.3, proKLK7 act -0.1, ADAM10 confirm 2.3 and ADAM17 ctr 0.3.
For O=C(CSc1nnc(-c2cccs2)o1)c1ccc(F)cc1 the results were sPLA2-III inh -39.1, ADAM17 inh 0.8, ADAM10 inh -3.3, PLCg1 inh -0.7, PLCb3 inh 1.2 and proKLK7 act 0.0.
Screening COc1ccc(NC(=O)CCC(=O)Nc2cc(OC)c(NC(=O)c3cccs3)cc2OC)cc1 returned sPLA2-III inh -4.8, ADAM17 inh -1.7, ADAM10 inh 4.1, PLCg1 inh -1.7, PLCb3 inh -8.6 and proKLK7 act 0.5.
Screening O=C(O)c1ccc(C#Cc2cccc(F)c2)cn1 returned sPLA2-III inh 9.8, ADAM17 inh -3.2, ADAM10 inh 26.0*, PLCg1 inh -1.3, PLCb3 inh -1.1, proKLK7 act 0.0, ADAM10 confirm 0.7 and ADAM17 ctr 0.5.
`S=c1nc2ccccc2c2nc(-c3ccccc3)[nH]n12` gave sPLA2-III inh -11.2, ADAM17 inh 1.7, ADAM10 inh 21.3*, PLCg1 inh 3.5, PLCb3 inh 0.3, proKLK7 act 0.0, ADAM10 confirm -3.1 and ADAM17 ctr -0.7.
